Here are results for 40 compounds from PubChem BioAssay (NCATS).

Each structure is given as a SMILES string. Inconclusive results are not listed. Values without a mark were called inactive. Active and inactive are the calls of the source. Calls come from the whole dose curve; as a rule, active = well fitted inhibition curve with a large enough effect; inconclusive = small, poorly fitted or top-dose-only effect; inactive = flat fitted curve, though single readings scatter.

This assay is described as follows: qHTS for Inhibitors of Plasmodium falciparum (HB3) proliferation (AID 504318).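 Note: 0% = DMSO vehicle and -100% = artemisinin control; nearly all actives have a fitted effect of over 60% in size.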 The settings on record: P. falciparum HB3 in erythrocytes, SYBR Green DNA, 72 h; series mostly up to 7.21 µM; activity change, negative = inhibition: at the top concentration. From the text:
Plasmodium falciparum is a virulent malarial parasite that kills 1-2 million people worldwide each year. Malaria not only inflicts tremendous suffering and morbidity on the human population, but has dramatically influenced the course of civilization with profound sociological and economic implications (Shah, S. 2010). Transmitted by mosquitoes, the sporozoite form of the parasite enters the blood stream to infect hepatocytes, where they become merozoites that infect red blood cells (erythrocytes). Within erythrocytes, merozoites begin a […] cycle of growth and division, after which the parasite is released to infect new red blood cells. Gametocytes, which form within erythrocytes as well, circulate in the bloodstream and are ingested by the mosquito, thereby completing the life cycle (see CDC website). To profile malarial lines for differential chemical responses and to identify inhibitors of malarial growth, an assay that measures P. falciparum growth and replication within erythrocytes was employed. This assay uses a DNA binding fluorescent dye (SYBR Green) to detect parasite DNA following cell lysis. Because mature erythrocytes lack DNA, only Plasmodium-derived DNA is detected. The P. falciparum line cp250, derived from a malarial isolate from Cambodia, (Mu, J., et al. 2010) was added to the panel of lines, Dd2, HB3, 7G8 and GB4 in this study. Laboratory of Assay Development and Screening Technology [ADST] and NIH Chemical Genomics Center [NCGC] Boston University, Chemistry Department, Center for Chemical Methodology and Library Development [CMLD-BU] NIH National Institute of Allergy and Infectious Diseases [NIAID]
ADST Assay Protocol Summary: The 1536-well SYBR Green viability assay was based on the method of Bennett et al (2004) and described previously in 1536-well format (Yuan J., et al. 2009). For screening 3 ul culture medium was dispensed into 1536 well black clear bottom plates (Aurora Biotechnologies) using a Multidrop Combi (Thermo Fisher Scientific Inc.), 23 nL compounds in DMSO were added by a pin transfer (Cleveland, P.H. and Koutz, P.J, 2005) using a pin tool-based delivery system (Kalypsys), and 5 ul of erythrocytes infected with P. falciparum one of five lines (cp250, Dd2, HB3, 7G8 or GB4, 0.3% parasitemia, 2.5% hematocrit final concentration) were added. The plates were incubated at 37C in a humidified incubator in 5% CO2 for 72 h, and 2 ul lysis buffer (20 mM Tris HCl, 10 mM EDTA, 0.16% saponin, 1.6% triton X, 10X SYBR Green I (supplied as 10,000X final concentration by Invitrogen) was added to each well. The plates were mixed for 25 sec with gentle shaking and incubated overnight at room temperature in the dark. The following morning, fluorescence intensity at 485(14) nm excitation and 535(25) nm emission wavelengths was measured on an EnVision (Perkin Elmer) plate reader. Plate reads were normalized relative to the control inhibitor (0.29 uM artemisinin) and vehicle (DMSO) wells present on each plate and then corrected by an algorithm using vehicle-only control plates at the beginning and end of the compound plate stack. References Shah, S. (2010). The Fever: how malaria has ruled humankind for 500,000 years. New York, Sarah Crichton Books. CDC web site, http://www.cdc.gov/malaria/about/biology/index.html Mu, J., Myers, R.A., Jiang, H., Liu, S., Ricklefs, S., Waisberg, M., Chotivanich, K., Wilairatana, P., Krudsood, S., White, N.J., et Plasmodium falciparum genome-wide scans for positive selection, recombination hot spots and resistance to antimalarial drugs Nature Genetics 2010, 42, pp 268-271 Bennett TN, Paguio, M., Gligorijevic, B., Seudieu, C., Kosar, A. D., Davidson, E., and Roepe, P. D. Novel, rapid, and inexpensive cell-based quantification of antimalarial drug efficacy Antimicrobial Agents Chemother. 2004, 48(5): pp 1807-10 Yuan J, Johnson RL, Huang RL, Wichterman J, Jiang HY, Hayton K, Fidock DA, Wellems TE, Inglese J, Austin CP, Su XZ. […]
Regarding `CC1(OC(=O)CCc2ccccc2)C(=O)C=C2C=C(c3ccc(C#N)cc3)N(C3CCCCC3)C=C2C1=O` (stereo not given), the “activity change, negative = inhibition” value was -6.45%.

Turning to `COC(=O)N[C@H](C(C(=O)OC)=C(C)NCc1ccccc1)c1cccc(F)c1`, the “activity change, negative = inhibition” value is 3.61%.

`CCN1C(=O)N[C@@H](CCc2ccccc2)C(C(C)=O)=C1C`: the “activity change, negative = inhibition” value is 0.86%.

As to `COC[C@@H](O)[C@@H](OC)[C@H](OC)[C@H](Cc1c(OC)cc(OC)cc1OC)OC`, the “activity change, negative = inhibition” value is 7.26%.

Regarding `COC(=O)CCCC1=CC2=C(c3ccccc3)C(=O)C(C)(OC(=O)C3CCCC3)C(=O)C2=CN1C1CC1` (stereo not given), the “activity change, negative = inhibition” value is -1.66%.

On to `CCCCC1=CC2=CC(=O)C(C)(OC(=O)CC)C(=O)C2=CN1Cc1ccco1` (stereo not given), for which the “activity change, negative = inhibition” value was 2.05%.

With `CCOC(=O)CN1C(=O)N[C@@H](c2cccs2)C(C(=O)OC)=C1C`, the “activity change, negative = inhibition” value was 4.96%.

For the compound `COC/C=C/C1=CC2=CC(=O)C(C)(OC(=O)c3cnc4ccccc4n3)C(=O)C2=CN1CCc1ccccn1` (stereo not given), the “activity change, negative = inhibition” value is 3.52%.

As for `CC(C)C(=O)N[C@@H]1CCCN1C(=O)C=Cc1ccccc1`, the “activity change, negative = inhibition” value was 3.31%.

For `CC1(OC(=O)CCc2ccccc2)C(=O)C=C2C=C(c3ccc(C#N)cc3)N(CCN3CCOCC3)C=C2C1=O` (stereo not given), the “activity change, negative = inhibition” value was -5.89%.

Turning to `COC/C=C/C1=CC2=CC(=O)C(C)(OC(=O)c3cnc4ccccc4n3)C(=O)C2=CN1CCc1c[nH]c2ccccc12` (stereo not given), the “activity change, negative = inhibition” value was -6.82%.

As for `C[C@H]1Cc2c(-c3ccccc3)nc3c(c2CO1)CN(S(=O)(=O)c1ccc(C#N)cc1)CC3`, the “activity change, negative = inhibition” value is -8.24%.

For the compound `CCN1C(=O)NC(c2ccc(Br)cc2)C(C(=O)OC)=C1C` (stereo not given), the “activity change, negative = inhibition” value is -0.897%.

Regarding `COC(=O)C1=C(C(=O)OC)[C@@H]2N(C)c3ccc(OC)cc3[C@@]23C[C@@H](C(=O)OC)N(C(=O)C2CCC2)C3=N1`, the “activity change, negative = inhibition” value was -7.93%.

Take `COC(=O)C1=C(C(=O)OC)[C@@H]2N(C)c3ccccc3[C@@]23C[C@@H](C(=O)OC)N(S(=O)(=O)c2ccc(C#N)cc2)C3=N1`: the “activity change, negative = inhibition” value is -0.647%.

For the compound `CCOC(=O)CN1C(=O)N[C@@H](c2ccco2)C(C(=O)OC)=C1C`, the “activity change, negative = inhibition” value is 6.89%.

For `CCN1C(=O)N[C@@H](c2ccccc2)C(C(=O)OC)=C1C`, the “activity change, negative = inhibition” value was 2.5%.

`COC(=O)C1=C(C(=O)OC)[C@@H]2Nc3ccccc3[C@@]23C[C@@H](C(=O)OC)N(S(=O)(=O)c2ccc(C)cc2)C3=N1`: the “activity change, negative = inhibition” value is -1.02%.

Turning to `Cc1ccccc1Nc1oc(-c2ccccc2)nc1-c1ccc(C(F)(F)F)cc1`, the “activity change, negative = inhibition” value is 6.24%.

With `COC(=O)N[C@@H](c1cccc(C)c1)[C@]1(C(C)=O)CCCC1=O`, the “activity change, negative = inhibition” value is 7.66%.

On to `COC(=O)CCCC1=CC2=CC(=O)C(C)(OC(=O)c3cccs3)C(=O)C2=CN1c1ccc(CO)cc1` (stereo not given), for which the “activity change, negative = inhibition” value was -2.49%.

Consider `CCOC(=O)C=CCCCC=CC(=O)c1ccccc1`, for which the “activity change, negative = inhibition” value is 0.432%.

On to `CC[C@@H](C)CN1C(=O)N[C@@H](c2ccccc2)C(C(=O)OC)=C1C`, for which the “activity change, negative = inhibition” value is 1.16%.

`CC1(OC(=O)CCc2ccccc2)C(=O)C=C2C=C(c3ccc(C#N)cc3)N(CCc3ccccn3)C=C2C1=O` (stereo not given): the “activity change, negative = inhibition” value was -3.49%.

For `CCOC(=O)CN1C(=O)N[C@@H](c2ccccc2)[C@H](C(=O)OC)[C@H]1C`, the “activity change, negative = inhibition” value is -3.1%.

For `CC(=O)[C@@H]1[C@@H](C)N(Cc2ccccc2)C(=O)N[C@H]1c1cccc(C(F)(F)F)c1`, the Potency result is “inactive”.

Consider `O=C1c2cc(Br)ccc2O[C@@H](c2ccc3c(c2)OCO3)[C@@H]1O`, for which the “activity change, negative = inhibition” value was -2.42%.

Regarding `COC(=O)CCCC1=CC2=CC(=O)C(C)(OC(=O)c3cccs3)C(=O)C2=CN1c1ccccc1` (stereo not given), the Potency result was “inactive”.

`CC1(OC(=O)CCc2ccccc2)C(=O)C=C2C=C(c3ccc(C#N)cc3)N(C3CC3)C=C2C1=O` (stereo not given): the “activity change, negative = inhibition” value is -5.47%.

In the case of `COC(=O)C1=C(C(=O)OC)[C@@H]2Nc3ccccc3[C@@]23C[C@@H](C(=O)OC)N(C(=O)NC2CCCC2)C3=N1`, the “activity change, negative = inhibition” value is -3.07%.

In the case of `C=CC1=C2C=C(C3CC3)N(CCCN(CC)CC)C=C2C(=O)C(C)(OC(=O)c2ccco2)C1=O` (stereo not given), the “activity change, negative = inhibition” value is 3.95%.

In the case of `C[C@H]1Cc2c(COc3ccccc3)nc3c(c2CO1)CN(C(=O)NCCc1c[nH]c2ccccc12)CC3`, the “activity change, negative = inhibition” value is 1.3%.

Consider `CC(C)OCCCN1C=C2C(=O)C(C)(OC(=O)CCc3ccccc3)C(=O)C=C2C=C1c1ccc(C#N)cc1` (stereo not given), for which the “activity change, negative = inhibition” value was -3.89%.

As to `CCN1C(=O)N[C@@H](c2ccco2)C(C(C)=O)=C1C`, the “activity change, negative = inhibition” value was -0.405%.

For `COC(=O)CCC(=O)OC1(C)C(=O)C2=CN(C3CC3)C(c3ccc(OC)cc3)=CC2=C(Br)C1=O` (stereo not given), the “activity change, negative = inhibition” value was -10.8%.

Regarding `CCOC(=O)CN1C(=O)N[C@@H](c2cccc(F)c2)C(C(=O)OC)=C1C`, the “activity change, negative = inhibition” value is -3.96%.

Take `COC(=O)C1=C(C(=O)OC)[C@@H]2N(C)c3ccccc3[C@@]23C[C@@H](C(=O)OC)N(S(=O)(=O)c2ccc(C)cc2)C3=N1`: the “activity change, negative = inhibition” value is -4.22%.

With `CCOC(=O)NN=C1C[C@@H](O)[C@@H](O)[C@@H]2[C@H]3C(=O)N([C@@H](C)c4ccccc4)C(=O)[C@@H]3CC[C@@H]12`, the “activity change, negative = inhibition” value is -0.772%.

On to `CCCCC1=CC2=CC(=O)C(C)(OC(=O)CC)C(=O)C2=CN1C1CCCCC1` (stereo not given), for which the “activity change, negative = inhibition” value was -1.02%.

With `COC/C=C/C1=CC2=CC(=O)C(C)(OC(=O)c3cnc4ccccc4n3)C(=O)C2=CN1CCCOC(C)C` (stereo not given), the “activity change, negative = inhibition” value is -0.155%.
